This is a sample that favours compounds with a hit; in the whole collection about 3.5% have one here.
Mtb FBA inh: Mtb FBA enzyme inhibitors, primary screen, biochemical, fluorescence, strain H37Rv; inhibition, % at 1 µM; purified M. tuberculosis FBA, fluorescence read-out; Fructose-bisphosphate aldolase (Mycobacterium tuberculosis (strain ATCC 25618 / H37Rv)), …; 360,000 compounds, 2.3% hits; AID 588726, 2011; in the data active = inhibition above about 27%;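 note: 0% = vehicle and 100% = reference inhibitor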
Mtb UGM inh: M. tuberculosis UGM enzyme inhibitors, primary screen, biochemical, fluorescence polarization, single point; AID 504406, 2011; purified UGM, fluorescence polarization probe displacement; UDP-galactopyranose mutase (Mycobacterium tuberculosis (strain ATCC 25618 / H37Rv)), …; inhibition, % at 10 µM; 320,000 compounds, 0.06% hits; in the data active = inhibition above about 10%, passing the limit was not always enough; inconclusive = no clear call, values can overlap the other calls
Target sequence (P9WIQ1 whole entry, looked up): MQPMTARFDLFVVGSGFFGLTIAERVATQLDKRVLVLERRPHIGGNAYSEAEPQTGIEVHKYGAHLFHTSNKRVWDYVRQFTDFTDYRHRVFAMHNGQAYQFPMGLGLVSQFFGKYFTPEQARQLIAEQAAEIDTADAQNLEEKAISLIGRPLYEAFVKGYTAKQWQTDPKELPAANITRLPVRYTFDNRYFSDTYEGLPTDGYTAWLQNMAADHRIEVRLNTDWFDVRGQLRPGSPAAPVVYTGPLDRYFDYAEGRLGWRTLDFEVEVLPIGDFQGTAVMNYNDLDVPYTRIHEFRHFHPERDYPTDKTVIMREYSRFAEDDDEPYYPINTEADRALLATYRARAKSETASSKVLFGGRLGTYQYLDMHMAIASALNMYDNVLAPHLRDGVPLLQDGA
GDH-TPI counter: GDH-TPI coupling enzyme inhibitors, primary screen, artefact control for M. tuberculosis FBA inhibitor project, biochemical, absorbance, full deck; GDH-TPI coupled enzyme counterscreen, NADH absorbance; inhibition, % at 4.8 µM; 360,000 compounds, 1.2% hits; AID 588335, 2011; in the data active = inhibition above about 30%;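 note: 0% = DMSO wells and 100% = wells lacking the enzyme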
Rv3671c inh: Rv3671c serine protease inhibitors, primary screen, biochemical, fluorescence polarization, M. tuberculosis H37Rv. 320,000 compounds, 0.048% hits. AID 2606, 2010. inhibition, % at 5.96 µM. P9WHR9; in the data active = inhibition above about 38%;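 note: extracellular domain of Rv3671c used as enzyme; 0% = enzyme with DMSO and 100% = no enzyme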
Mtb hypoxia rep: PubChem AID 1159583; fluorescence inhibition, % (test concentration not listed); M. tuberculosis hypoxia-regulated fluorescent reporter, fluorescence; 300,000 compounds, 0.1% hits; in the data active = fluorescence inhibition mostly above about 23%, no sharp cut-off; inactive = mostly below about 17%
FadD28 binding: inhibitors of FadD28 bisubstrate probe binding, primary screen, biochemical, fluorescence polarization, single point. inhibition, % at 12.5 µM. 360,000 compounds, 0.22% hits. AID 588549, 2011; in the data active = inhibition above about 8.5%, passing the limit was not always enough; inconclusive = no clear call, values can overlap the other calls
* hit, by the source's call; ? = inconclusive; . = no result given; + = active, no number.

SMILES	Mtb FBA inh	Mtb UGM inh	GDH-TPI counter	Rv3671c inh	Mtb hypoxia rep	FadD28 binding
C(=N\Nc1ncnc2sc3c(c12)CCC3)/c1cccs1	3.0	2.4	33.3*	3.0	.	0.4
C#Cc1ccc(C2C=C(C(=O)NCc3ccccc3)OC(OCc3ccc(CO)cc3)C2)cc1 (stereo not given)	.	.	.	.	0.8	.
CN1C[C@H](CO)C=C2c3cccc4[nH]cc(c34)C[C@H]21	171.6*	1.8	8.8	-4.1	.	2.2
O=C(NN=Cc1ccc(Cl)c([N+](=O)[O-])c1)c1cnccn1	.	.	.	.	-17.1	.
CN(C)N=Nc1nc2c(c(=O)n(C)c(=O)n2C)n1CC1CO1 (stereo not given)	-2.1	0.9	35.4*	-3.7	-2.8	1.0
CC(=NOCC(=O)NN=Cc1ccc(C)cc1O)c1cccs1	.	.	.	.	18.4	.
CC(C)(C)OC(=O)C(Cc1ccccc1)NC(=O)c1nc[nH]c1C(=O)N1CCNCC1 (stereo not given)	.	.	.	.	8.6	.
CC(=O)c1ccc(N2CCN(C(=O)c3nn(C)c4c3CS(=O)(=O)c3ccccc3-4)CC2)cc1	2.0	-1.5	40.5*	-2.8	8.3	-0.4
COC(=O)[C@]1(C)N[C@H](c2ccc(-c3ccc(OC)cc3)cc2)[C@@H]2C(=O)N(C)C(=O)[C@@H]21	15.6	-3.3	12.9	-4.4	.	-1.4
Cc1cc(-c2nc3cc(F)ccc3s2)ccc1N	.	.	38.1*	.	.	0.1
Cc1[nH]c2ccccc2c1C=NNC(=O)c1cc(C(C)C)[nH]n1	.	.	.	.	7.0	.
CC(CC(=O)Nc1ccc2c(c1)c(=O)n(C)n2-c1ccccc1)c1ccccc1 (stereo not given)	12.8	.	4.6	.	.	-2.7
O=C(Nc1ccc(C(=O)O)cc1)/C(=C\C=C\c1ccccc1)NC(=O)c1ccc(Br)cc1	-0.7	1.9	31.1*	-4.4	-23.3	-5.2
O=C1C=C(c2ccc(C(=O)O)cc2)CC(c2ccc(Cl)cc2)C1 (stereo not given)	.	.	.	.	5.1	.
Cc1cccc(C(=O)Oc2ccc(C=NNC(=O)c3cc(O)cc(O)c3)cc2)c1	.	.	.	.	1.6	.
COCc1cc(=O)[nH]c(Nc2nc3ccc(C)cc3o2)n1	6.7	3.3	34.4*	-10.2	-18.7	-0.5
CSc1ccc(C=NNC(=O)CN2CCN(Cc3ccccc3)CC2)cc1	.	.	.	.	1.3	.
CCCc1cc(=O)oc2cc(C)cc(OCc3nn[nH]n3)c12	128.3*	-1.3	9.4	3.7	2.5	-1.3
Nc1nnn(CC(=O)NN=C/C=C/c2ccccc2)n1	.	.	.	.	5.1	.
Cc1cc(C(=O)NN=C2CCCC(=O)C2)c(C)n1-c1ccccc1	.	.	.	.	18.0	.
CCOC(=O)c1sc(=S)n(-c2ccccc2)c1N	-3.3	-0.8	34.4*	11.1	6.2	-2.6
COc1ccc(N2C(=O)NC(=O)/C(=C\c3ccc([N+](=O)[O-])s3)C2=O)cc1	4.0	-1.0	3.5	-34.9	4.1	35.6*
COC(=O)C1=C(c2ccc(S(C)(=O)=O)cc2)CC2CCC1N2C(=O)NCc1ccccc1 (stereo not given)	.	.	.	.	12.1	.
CCn1nc(C(=O)NC(CCSC)c2nc3ccccc3[nH]2)c2ccccc2c1=O (stereo not given)	.	.	.	.	1.1	.
Cc1ccccc1C1=C/C(=C(\SS/C(C(=O)c2ccc(OCC(=O)O)c(Cl)c2Cl)=C2\C=C(c3ccccc3C)SS2)C(=O)c2ccc(OCC(=O)O)c(Cl)c2Cl)SS1	-1.8	.	-7.8	.	.	73.3*
SMILES	Mtb FBA inh	Mtb UGM inh	GDH-TPI counter	Rv3671c inh	Mtb hypoxia rep	FadD28 binding
Cc1ccc(S(=O)(=O)/N=C2/NC(=O)/C(=C\c3cc(Br)cc(Br)c3O)S2)cc1	-1.9	-35.2	10.0	.	14.8	50.2*
Fc1ccc(NC(=S)Nc2cccc3ccccc23)cc1	19.4	1.8	5.2	-7.5	-1.4	-0.9
CCNc1oc(-c2cccc3ccccc23)nc1C#N	+	0.2	30.1	-5.2	1.5	0.7
CC(C)NC(=O)NC(=O)COC(=O)C1CCCN1C(=O)c1cccs1 (stereo not given)	6.0	-1.2	9.4	6.9	13.5	-2.4
Cc1ccc(SCC(=O)Nc2ccc(-c3nnc(-c4ccco4)o3)cc2)cc1	1.0	-1.3	30.7*	-10.1	3.6	-0.7
CC(=O)c1ccc(N/N=C2/CCCNC2=O)cc1	-2.5	4.8	36.2*	-2.4	.	-0.4
COCCn1c(=O)[nH]c(=O)c2c(C(F)(F)F)cc(-c3cccs3)nc21	+	-1.6	13.6	-1.6	11.7	-0.2
COc1cc(C2CC(c3cccnc3)=NN2c2ccc(F)cc2)cc(OC)c1OC (stereo not given)	+	3.2	10.4	-0.4	6.9	-2.2
COc1cc(C=NNC(=O)c2c(C)nnn2-c2nonc2N)ccc1O	.	.	.	.	13.2	.
CN1C(=O)C(CC(=O)O)S/C1=N\N=C\c1ccc(O)cc1O (stereo not given)	-0.7	3.1	51.9*	7.9	.	-0.2
NS(=O)(=O)c1ccc(CNC(=O)C(Cc2ccccc2)NS(=O)(=O)c2ccccc2F)cc1 (stereo not given)	-0.3	-4.1	0.0	-0.8	3.1	16.1*
COC(=O)C1=C(c2cccc(OCc3ccccc3)c2)CC2CCC1N2C(=O)NCc1cc(C)oc1C(F)(F)F (stereo not given)	.	.	.	.	4.8	.
O=C(O)c1ccccc1-c1ncc(-c2ccccc2)o1	123.1*	3.0	18.3	-0.8	13.0	-1.2
Cc1ccc2nc(-c3ccc(NC(=O)CN4CCN(c5ccccn5)CC4)cc3)sc2c1	39.9*	0.4	30.3	-3.6	-1.1	-0.2
COc1ccc(-c2cc(=Nc3ccccc3)c3cc(C)ccc3o2)cc1	+	0.3	-0.8	0.7	3.4	-4.9
Cc1ccccc1CN1C2c3ccccc3CC2OCCS1(=O)=O (stereo not given)	.	.	.	.	12.1	.
NS(=O)(=O)c1ccc(NC(=O)Cc2cccs2)cc1	0.3	-2.2	-1.5	.	15.0	-4.1
CCOC(=O)C1CCCN(C(=O)C2COc3ccccc3O2)C1 (stereo not given)	1.5	.	3.5	.	6.4	-1.9
Cc1cc(C(=O)N/N=C/c2ccc[nH]2)no1	-3.1	-0.1	30.7*	-5.3	.	0.0
Oc1cc(NCc2cccnc2)ccc1-c1nc2ccccc2o1	10.8	1.2	63.5*	-6.7	0.4	1.0
CCOc1ccc2oc(C(=O)OCC(=O)NC(=O)NC)c(C)c2c1	8.2	-0.7	15.6	-0.7	6.2	-3.2
CCc1nc2c(c(=O)[nH]1)C(CC)(CC)Cc1ccccc1-2	0.3	0.0	6.8	-5.1	6.7	-2.0
Cc1cccc(C(=O)Nc2sc(-c3ccccc3)cc2C(=O)O)c1	20.5	3.5	16.9	14.3	-19.7	24.2*
COc1cccc(C=c2sc3nc(-c4cccs4)nn3c2=O)c1OC	.	.	.	.	3.4	.
C=CCc1cccc(C=NNC(=O)C(C)Nc2ccc(C)cc2)c1O (stereo not given)	.	.	.	.	-2.1	.
CC1=CC(c2ccc(Cl)cc2)n2nc(N3C(=O)CCC3=O)nc2N1 (stereo not given)	167.3*	4.9	15.5	4.9	6.2	-0.6
CC(=O)Nc1ccc(S(=O)(=O)Nc2cccc(-c3csc(C)n3)c2)cc1	2.2	-0.3	2.9	-1.2	3.8	-2.1

Screening data (PubChem BioAssay)
